Compounds with a hit are over-represented: about 12% of the library has one in this group of screens.
Sfp PPTase inh: Sfp phosphopantetheinyl transferase inhibition; Biochemical Sfp PPTase activity, qHTS; Potency, µM, without a hit: largest response in the series, negative = inhibition, most hits filed as inhibitors; actives 3.5% (n = 310,000);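 also: the enzyme is Sfp with the accession as filed and its product quenches rhodamine fluorescence; 0% = enzyme reaction without inhibitor and -100% = no enzyme wells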
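With Hepes-Na pH 7.6 buffer containing 10 mM MgCl2, Sfp (15 nM) modified BHQ-2-YbbR (12.5 uM) using rhodamine-CoA (5 uM). Two reads 30 minutes apart at 525/598 nm yielded each well's rate.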
G9a block: blocks human histone lysine methyltransferase G9a; G9a H3K9 monomethylation, AlphaScreen, 2 h; Potency, µM (titrated, usually from 102 µM), inactives show at the top dose activity, negative = inhibition, actives largely listed as inhibitors; actives 8.8% (n = 350,000); AID 504332; also: % is scaled to controls: 0 for no effect and ±100 for the full control effect; nearly all actives have a fitted effect of over 75% in size
Target sequence (Q96KQ7 913-1193 limits assumed): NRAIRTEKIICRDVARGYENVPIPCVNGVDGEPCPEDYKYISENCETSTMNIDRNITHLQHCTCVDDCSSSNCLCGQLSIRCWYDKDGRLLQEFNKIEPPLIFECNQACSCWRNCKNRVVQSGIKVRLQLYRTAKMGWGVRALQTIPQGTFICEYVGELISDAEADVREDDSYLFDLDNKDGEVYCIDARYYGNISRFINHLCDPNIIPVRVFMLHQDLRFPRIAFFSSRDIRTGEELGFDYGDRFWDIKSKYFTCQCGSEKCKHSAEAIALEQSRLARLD
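Compounds were preincubated with 20 nM G9a for 15 min, after which biotinylated H3K9 peptide (500 nM) and SAM (20 uM) started a 2 h room-temperature reaction. Monomethylated product was quantified by antibody-based AlphaScreen chemiluminescence.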
HP1b chromo inh: HP1-beta chromodomain-methylated histone interaction inhibition. AlphaScreen HP1-beta / biotin-H3K9me3 peptide binding. Potency, µM (highest dose often 114 µM), without a hit: top-dose activity change, negative = inhibition, most hits filed as inhibitors. actives 0.56% (n = 390,000). AID 540317; also: nearly all actives have a fitted effect of over 70% in size
Target sequence (P83916 whole entry, looked up): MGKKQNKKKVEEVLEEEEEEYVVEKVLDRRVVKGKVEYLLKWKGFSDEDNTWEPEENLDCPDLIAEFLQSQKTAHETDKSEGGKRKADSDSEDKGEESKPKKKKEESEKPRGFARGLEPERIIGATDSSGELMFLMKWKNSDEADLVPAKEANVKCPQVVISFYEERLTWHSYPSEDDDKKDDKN
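AlphaScreen: HP1-beta (50 nM) preformed 30 min with biotin-H3(1-18)K9me3 peptide (50 nM) in PBS pH 7.4, 0.01% Tween-20. Compound added for 30 min at RT, then streptavidin donor/nickel chelate acceptor beads (10 ug/mL) for 30 min.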
BAZ2B block: blocks human BAZ2B. Q9UIF8. AlphaScreen BAZ2B-H3K14Ac peptide displacement. Potency, µM (doses to about 114 µM), for inactives: top-dose activity change, negative = inhibition, usual class: inhibitors. actives 4.4% (n = 360,000). AID 504333; also: % is scaled to controls: 0 for no effect and ±100 for the full control effect; nearly all actives have a fitted effect of over 60% in size
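AlphaScreen displacement: compounds (up to 110uM) incubated 30 min at room temperature with a preformed 50 nM BAZ2B/50 nM biotinylated H3K14Ac peptide complex in PBS pH 7.4 with Tween-20. Donor and acceptor beads at 10 ug/mL final added, 20 min light-protected before reading.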
JMJD2A Tudor inh: blocks the human JMJD2A Tudor domain. O75164. AlphaScreen JMJD2A-Tudor / H3K4me3 peptide binding. Potency, µM (series often up to 114 µM), without a hit: top-dose activity change, negative = inhibition, most hits filed as inhibitors. actives 4.4% (n = 390,000); also: % is scaled to controls: 0 for no effect and ±100 for the full control effect; nearly all actives have a fitted effect of over 50% in size
TDP1 block: inhibitors of human tyrosyl-DNA phosphodiesterase TDP1; recombinant TDP1, AlphaScreen DNA substrate cleavage; Potency, µM (titrated, usually from 130 µM), for the others: at the highest dose activity change, negative = inhibition, hits mostly inhibitors; AID 485290; Q9NUW8; actives 0.28% (n = 350,000); also: % is scaled to controls: 0 for no effect and ±100 for the full control effect; nearly all actives have a fitted effect of over 40% in size
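Enzyme-compound mixtures sat 15 min at room temperature, followed by a 5 min reaction with 15 nM final substrate and 10 min with AlphaScreen beads. Recombinant human Tdp1 was used at 1 nM final.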
An asterisk follows results filed as active; ? = inconclusive; · = no result given; [ ] = another dose, or the depositor's remark. Calls follow the shape of the dose curve; as a rule, active = well fitted curve in the direction sought with a large enough effect; inconclusive = small, poorly fitted or top-dose-only effect, or another doubt; inactive = no such curve, though single readings can be large; an effect the other way counts as inactive or inconclusive. Potency is read from the fitted curve at half-maximal effect.

SMILES	Sfp PPTase inh	G9a block	HP1b chromo inh	BAZ2B block	JMJD2A Tudor inh	TDP1 block
Cc1cccc(C)c1OC(=O)CSc1nnc(-c2ccc3c(c2)OCO3)o1	·	-8%[59 µM]	13%	2%	-9%	9%
CCc1ccc2c(c1)C1(C(=O)N2)N2CCCC2C(C(=O)c2ccc3ccccc3c2)C12C(=O)Nc1ccccc12 (centres undefined)	0%	14µM*	-14%	?	-36%	1%
S=C(NCc1ccc2[nH]c3c(c2c1)CCCC3)Nc1ccccc1Cl	-10%	40µM*	?	35µM*	50µM*	5%
CCOc1ccc(S(=O)(=O)N/N=C(\C)C2CCCCC2)cc1	-24%	15%[59 µM]	31%	1%	-11%	0%
CCOC(=O)C1CCCN(CC(O)COCc2ccc3c(c2)OCO3)C1 (centres undefined)	-12%	11µM*	?	56µM*	1µM*	·
CCN1C(=O)[C@H]2[C@H]3CN=C(SCc4ccccc4)N3[C@@](Cc3ccccc3)(C(=O)OC)[C@H]2C1=O	·	·	21%	·	89µM*	-1%[56.1 µM]
C[C@H](CO)N1C[C@H](C)[C@@H](CN(C)C(=O)NC2CCCCC2)Oc2ccc(NC(=O)Cc3ccccc3)cc2C1=O	·	·	46%	·	0%	1%
Cc1cc(C)c2c(c1)-c1c(ssc1=S)C(C)(C)N2C(=O)CSc1nncn1C	50µM*	5µM*	?	50µM*	?	9%
CCCn1c(SCC(=O)N2CC(=O)Nc3ccccc32)nc2ccccc21	?	32µM*	9%	8%	-20%	-1%
CC1CN(Cc2c(O)ccc3c(=O)c(-c4ccccc4)coc23)CC(C)O1 (centres undefined)	13%	-9%	19%	-9%	-4%	0%
CC(C)(C)c1cc(CSC(=S)NC2CCS(=O)(=O)C2)c(Br)c(C(C)(C)C)c1 (centres undefined)	31%	?	32%	-27%	-21%	-3%
Cc1nc2nc(NC(=O)c3cccc(Cl)c3)[nH]n2c(=O)c1Cc1ccccc1	·	-45%[59 µM]	29%	-3%	-20%	7%
CCc1ccc(N2C(=O)CC(NNc3nc4ccccc4s3)C2=O)cc1 (centres undefined)	-12%	14µM*	21%	-11%	-20%	8%
Cc1cccc(C(CC(=O)NCc2ccco2)c2ccccc2)c1O (centres undefined)	3%	45µM*	42%	?	-21%	4%
O=S(=O)(Oc1ccccc1N1CCCCC1)c1ccccc1	-8%	·	172%	52%	160%	3%
C(=N\Nc1nc2ccccc2[nH]1)/c1ccccc1	-8%	-12%[12.7 µM]	30%	-22%	-17%	6%
O=C(c1ccc(C(F)(F)F)cc1)N1CCN(S(=O)(=O)c2ccc3c(c2)OCCCO3)CC1	-17%	·	14%	-2%	-3%	2%
COC(=O)c1c(NC(=O)C(C)(C)C)sc2c1CCN(Cc1ccccc1)C2	-1%	·	17%	-11%	-26%	·
Cc1ccc(/C=N/NC(=S)N2CCOCC2)cc1	-8%	28µM*	13%	?	-34%	8%
O=[N+]([O-])c1ccccc1NC(=S)N/N=C/c1ccc(O)c(O)c1	-6%	·	8.9µM*	10µM*	?	5%
O=C(NCc1ccc(Cl)cc1)c1cc(-c2cccs2)on1	25µM*	?	22%	-30%	-15%	-4%
O=[N+]([O-])c1cc([N+](=O)[O-])c(Oc2ccc(F)cc2F)cc1NN1CCCCC1	-10%	·	0%	?	?	·
Cc1ccc(O)c(C(CC(=O)NCc2ccco2)c2ccccc2)c1 (centres undefined)	10%	·	0%	?	-35%	-3%
COc1ccc2[nH]c(=O)c(CN(CCc3ccccc3)Cc3nnnn3CC3CCCO3)cc2c1 (centres undefined)	50µM*	8.9µM*	13%	-17%	-20%	6%
CCc1ccc(CNc2ccc(N3CCN(C(C)=O)CC3)cc2)cc1	35µM*	?	-48%	40µM*	?	12%
COc1ccc(N2CCN(C(=O)CN(Cc3ccccc3)S(C)(=O)=O)CC2)cc1	-2%	50µM*	11%	-28%	-21%	5%
